High-throughput results from PubChem.
In the library only some 3.2% were active in any assay of this set; here they are far more common.
ERb coact inh: ER-beta (human) coactivator binding inhibition; inhibition, % at 25.6 µM; Q92731; TR-FRET ER-beta LBD / SRC1-Cy5 peptide binding; receptor agonist-loaded with 1 µM estradiol; actives 1.3% (n = 86,000);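 active means compounds whose percent inhibition of the receptor-coactivator binding signal exceeds about 50% in the single-dose screen, limit read from the data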
ERa coact inh: blocks coactivator binding to human estrogen receptor alpha. P03372. TR-FRET ER-alpha LBD / SRC-1 peptide, estradiol-bound. inhibition, % at 25.6 µM. actives 1.7% (n = 86,000); in the data active means inhibition above about 50%
Target sequence (P03372 whole entry, looked up, the tested form may be a part): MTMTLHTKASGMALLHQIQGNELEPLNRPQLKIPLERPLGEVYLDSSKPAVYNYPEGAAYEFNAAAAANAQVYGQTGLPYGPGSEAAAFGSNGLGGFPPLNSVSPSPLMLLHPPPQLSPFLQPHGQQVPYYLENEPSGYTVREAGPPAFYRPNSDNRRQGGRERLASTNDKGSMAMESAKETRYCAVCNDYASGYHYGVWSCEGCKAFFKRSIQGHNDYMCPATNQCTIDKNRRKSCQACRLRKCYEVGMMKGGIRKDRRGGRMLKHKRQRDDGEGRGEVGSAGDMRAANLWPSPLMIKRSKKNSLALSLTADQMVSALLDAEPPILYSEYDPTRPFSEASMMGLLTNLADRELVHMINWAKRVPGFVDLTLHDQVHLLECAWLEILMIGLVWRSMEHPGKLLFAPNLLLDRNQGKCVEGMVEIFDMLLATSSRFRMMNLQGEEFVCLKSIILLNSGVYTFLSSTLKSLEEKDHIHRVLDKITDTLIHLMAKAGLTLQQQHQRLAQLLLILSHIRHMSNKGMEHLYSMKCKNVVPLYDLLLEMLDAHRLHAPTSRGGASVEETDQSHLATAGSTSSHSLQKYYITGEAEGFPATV
FAK inh: FAK (human) kinase inhibition; Q05397; biochemical FAK kinase activity assay; inhibition, %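 (tested at 7 µM)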; actives 0.84% (n = 97,000); AID 727
ERa coact pot: enhances coactivator binding to human estrogen receptor alpha; P03372; TR-FRET ERalpha-LBD/SRC-Cy5 coactivator binding, 2 h; 100 = basal binding, no effect; coactivator binding (% of control), % at 25.6 µM; actives 1.3% (n = 86,000); AID 639; in the data active means activity above about 200%;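 further: binding measured in presence of low estradiol as agonist stimulus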
FAK inh conf: FAK (human) inhibition confirmed; inhibition, % at 7 µM; shares compounds with FAK inh; FAK kinase biochemical inhibition assay; AID 794; actives 28% (n = 750)
Each line names hits and unclear results; the compound was inactive in the other large screens (follow-up assays come after a bar, where shown); [ ] = remark or other dose. Unless noted, no stated cut-off is given here; in the data, active means inhibition above about 19%; inactive means the rest.

Cc1ccc(C(=O)N/N=C/c2ccc([N+](=O)[O-])s2)cc1	ERa coact inh 67.5, FAK inh 50.1 | FAK inh conf inactive
Cc1ccc(Cl)cc1NC1=C/C(=N\S(=O)(=O)c2cccs2)c2ccccc2C1=O	FAK inh 32 (no result: ERb coact inh, ERa coact inh, ERa coact pot) | FAK inh conf 23
COc1ccc(NC(=O)Cn2nnc(C(=O)NCc3ccccc3)c2N)cc1Cl	none (no result: FAK inh)
Cc1cc2c(C)nc(-c3ccccc3)nc2o1	FAK inh 25.1 | FAK inh conf inactive
CCOC(=O)c1cccc(NS(=O)(=O)c2c(C)[nH]c(=O)[nH]c2=O)c1	FAK inh 21 | FAK inh conf inactive
COC(=O)c1c(S(=O)(=O)NCc2ccccc2)sc(C(=O)O)c1C	none
O=C1CSC(c2cn(-c3ccccc3)nc2-c2cc3ccccc3oc2=O)N1Cc1cccnc1 (configuration not stated)	none
COc1ccccc1-c1cc(N)n[nH]1	FAK inh 25.0 | FAK inh conf inactive
Cn1nc(-c2ccc(Cl)cc2)nc2c(=O)n(C)c(=O)nc1-2	FAK inh 69.2 | FAK inh conf 66.9
Cc1oc2c(c1C(=O)c1ccccc1)C(=O)C(=O)c1ccccc1-2	FAK inh 30 | FAK inh conf 22
COCCOC(=O)C1=C(C)NC2=C(C(=O)CC(c3cccs3)C2)C1c1ccsc1 (configuration not stated)	FAK inh 23 | FAK inh conf 19
COc1cc(-c2csc(C)n2)ccc1O	none
COc1ccc(/C=N/NC(=O)CCCOc2ccc(Cl)cc2Cl)cc1[N+](=O)[O-]	FAK inh 22.9 (no result: ERb coact inh, ERa coact inh, ERa coact pot) | FAK inh conf inactive
CC(C)Cc1nc2n[nH]c(N)c2c2c1CCC2	FAK inh 19.0 | FAK inh conf inactive
Cc1nc2c(Cl)cc(Cl)cc2[nH]1	none
COc1ccccc1CNC(=O)c1ccccc1OC	none
CCN1CCN(C(c2cccs2)C(C)NS(=O)(=O)c2ccc(Br)cc2)CC1 (configuration not stated)	none
Cc1ccc(C2Nc3ccccc3C(=O)N2Cc2ccco2)cc1 (configuration not stated)	none
CC(C)N1CC(C(=O)O)CC1=O (configuration not stated)	none
Cc1nnc(NC(=O)c2cccc(S(=O)(=O)N3CCc4ccccc43)c2)s1	none (no result: ERb coact inh, ERa coact inh, ERa coact pot)
CC1CCc2c(sc3nn[nH]c(=O)c23)C1 (configuration not stated)	FAK inh 26 | FAK inh conf inactive
CCC(C)n1cnc2c(c1=O)c1nc3ccccc3nc1n2-c1ccc2c(c1)OCCO2 (configuration not stated)	FAK inh 21.4, ERa coact pot 246.1 | FAK inh conf inactive
CCN1CCc2nc(NC(=O)C(c3ccccc3)c3ccccc3)sc2C1	none
Cc1ccc(S(=O)(=O)NCC(=O)N(CC(=O)NC2CCCCC2)CC2CCCO2)cc1 (configuration not stated)	none
Cc1ccc2nc3c(cc(C(N)=S)c(=N)n3CCCOC(C)C)c(=O)n2c1	FAK inh 28.3 | FAK inh conf inactive
CC1(C)CCCN(C(=O)c2coc(=O)c(Br)c2)C1	ERb coact inh 83, ERa coact inh 90[fluorescence artefact?], FAK inh 46 | FAK inh conf 68
Cc1ccccc1Cn1c2ccccc2c2cn[nH]c(=O)c21	FAK inh 19.9 (no result: ERb coact inh, ERa coact inh, ERa coact pot) | FAK inh conf inactive
O=C(CSc1nnc(COc2ccccc2)n1Cc1ccco1)NCc1ccco1	none
C=CCn1c(SCC(=O)Nc2sccc2C(N)=O)nc2ccccc2c1=O	none
CCOc1cc(CNc2ccc(O)cc2)ccc1OCc1ccc(Cl)cc1Cl	FAK inh 31.6 (no result: ERb coact inh, ERa coact inh, ERa coact pot) | FAK inh conf inactive
CCOCCCN1C(=O)C(O)=C(C(C)=O)C1c1cccs1 (configuration not stated)	none
O=C1CCCC2=C1C(c1ccc(Cl)cc1)N1C(=O)CCSC1=N2 (configuration not stated)	none
COc1ccc(CCNC(=O)CSc2nnc(-c3ccc(F)cc3)o2)cc1OC	none
O=C(c1ccco1)[C@@H]1[C@@H]2C(=O)N(c3ccccc3)C(=O)[C@@H]2C2c3ccccc3C=CN21 (some centres not stated)	FAK inh 19.2 (no result: ERb coact inh, ERa coact inh, ERa coact pot) | FAK inh conf inactive
Cc1ccc(N2C(=O)[C@@H]3[C@H](C2=O)C2c4ccccc4C=CN2[C@@H]3C(=O)c2ccco2)cc1 (some centres not stated)	FAK inh 32.2 (no result: ERb coact inh, ERa coact inh, ERa coact pot) | FAK inh conf inactive
CC(C)C(C(=O)O)N1C(=O)/C(=C/C=C/c2ccco2)SC1=S (configuration not stated)	FAK inh 88 (no result: ERb coact inh, ERa coact inh, ERa coact pot) | FAK inh conf inactive
CCCCOc1ccc(-c2nnn(CC(=O)c3c[nH]c4ccccc34)n2)cc1	none
O=C(Nc1cccc(Cl)c1)Nc1ccc2c(c1)OCO2	none
Cc1ccccc1NC(=O)CN1C(=O)S/C(=C\c2cccn2-c2cccc(C(=O)O)c2)C1=O	none (no result: ERb coact inh, ERa coact inh, ERa coact pot)
